# Among all 320,000 compounds or so, about 2,100 (0.66%) were called active. Roughly 53% stayed inconclusive and do not appear here. Calls follow the shape of the dose curve; as a rule, active = well fitted inhibition curve with a large enough effect in the signal ratio, with a control signal flat (not every such curve was filed as active); inconclusive = small, poorly fitted or top-dose-only effect, or effect the other way, or a change in a side signal; inactive = flat fitted curve, though single readings scatter; the % refers to the signal ratio. Only a selection was taken, and actives are over-represented in it overall.
# Experiment: qHTS Assay for Lipid Storage Modulators in Drosophila S3 Cells;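 as to cell number change: cells counted by Cell Tracker Red CMTPX staining in the red channel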; as to lipid storage change, negative = inhibition: % is scaled to controls: 0 for no effect and ±100 for the full control effect
# Conditions: BODIPY lipid droplet fluorescence, 18-24 h, cells fed with added oleic acid; cell number change: measured here: cell count max response; series mostly up to 46.1 µM; lipid storage change, negative = inhibition: at the top concentration
# Outline: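 Drosophila S3 cells loaded with oleic acid (400 uM, as added) and compounds at several concentrations; lipid droplets imaged by 488-nm laser-scanning cytometry, 500–530 nm intensity and object ratio to cell channel. Percent activity normalized to 20 uM Triacsin C.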
# Potency is read from the fitted curve at half-maximal effect.
Structure (SMILES),"lipid storage change, negative = inhibition",cell number change [%],Potency,outcome
COc1ccc(/C=C2\N=C(C)N(c3ccc4ccccc4c3)C2=O)cc1OC,,14.3,5.17 µM (active),
Cc1cc(C)c(S(=O)(=O)Nc2nnc(CC(C)C)s2)c(C)c1,-14.4% (inactive),-5.67,,
COc1ccc(C2CC3(CC(C)(C)NC(=S)N3)Oc3cc(O)cc(C)c32)cc1 (configuration not stated),22% (inactive),-1.84,,
Nn1c(SCC(=O)Nc2ccc3c(c2)OCO3)nnc1-c1cccc(Cl)c1,-0.669% (inactive),0.909,,
O=C(CN(C(=O)c1ccc(Cl)cc1)N1C(=O)C2C3C=CC(C3)C2C1=O)c1cccs1 (configuration not stated),5.92% [at 9.22 µM] (inactive),-8.51,,
CCNS(=O)(=O)c1ccc(C(=O)OCc2cc(=O)oc3cc(OC)ccc23)cc1,,12.6,,inactive
COc1ccc2c(c1)c(CC(=O)OC(C)C(=O)N(C)C)c(C)n2C(=O)c1ccc(Cl)cc1 (configuration not stated),,-15.8,1.46 µM (active),
C=CCn1c(=S)[nH]c2cc(C(=O)NCCc3ccc(S(N)(=O)=O)cc3)ccc2c1=O,3.58% (inactive),16.5,,
Cc1ccccc1NC(=O)c1c(C)cc(=O)oc1C,-2.94% (inactive),,,
O=C(OCC(=O)N1CCN(c2ccccc2)CC1)c1ccco1,,-17.5,23.1 µM (active),
O=C(N1CCCC1)C12CC3CCC(CC(C3)C1)C2,-23.5% (inactive),3.73,,
NC(=O)COc1c(-c2ccccc2)oc2ccccc2c1=O,28.7% (inactive),0.203,,
O=C(CN1C(=O)NC2(CCc3ccccc32)C1=O)c1ccc(Br)s1 (configuration not stated),,10.8,4.11 µM (active),
COc1ccc(NC(=O)COC(=O)Cc2cccs2)cc1OC,24.7% (inactive),-0.769,,
CCOC(=O)N1CCN(C(=O)CSc2ccccc2)CC1,,,,inactive
O=C(CN1C(=O)CCC1=O)Nc1cccc(NC(=O)CN2C(=O)CCC2=O)c1,-8.67% (inactive),-5.66,,
Cc1cc(N2CCCCC2)nc2c(C)cccc12,,3.12,,inactive
O=C(CN1C(=O)S/C(=C\c2ccccc2F)C1=O)NC1CCS(=O)(=O)C1 (configuration not stated),-4.85% (inactive),-4.18,,
COc1ccccc1NS(=O)(=O)c1ccc2[nH]c(=O)[nH]c2c1,,-22.3,,inactive
Cc1cccc([C@@H]2[C@@H]3C(=O)N(Cc4ccccc4)C(=O)[C@@H]3[C@]3(C)C(=O)N(c4cccc(Cl)c4)C(=O)N23)c1,-18.9% (inactive),-9.71,,
CN1c2ccsc2C(O)=C(C(=S)Nc2ccccc2)S1(=O)=O,,15.4,18.4 µM (active),
COc1ccc(CNC(=O)CN2C(=O)NC(C)(c3cccc(Br)c3)C2=O)cc1 (configuration not stated),11.7% (inactive),15.2,,
CC(=O)NC1=NN(C(C)=O)C(C)(CS(=O)(=O)c2ccc(Cl)cc2)S1 (configuration not stated),5.98% (inactive),-3.99,,

Structure (SMILES),"lipid storage change, negative = inhibition",cell number change [%],Potency,outcome
Cc1cccc(C)c1NC(=S)N(Cc1ccco1)C1CCN(C(C)C)CC1,4.29% (inactive),1.59,,
Cc1cc(C)n(CC(=O)NC2CCCc3c2cnn3-c2ccc(C)c(C)c2)n1 (configuration not stated),,-23,16.4 µM (active),
CCOC(=O)C1=C(N)N2C(=O)C(C)SC2=C(C(=O)OC)C1c1ccccc1OC (configuration not stated),-49.1% (inactive),-22.7,,
O=C(Nc1ccc(F)cc1)C(c1ccccc1)N1CCN(C(=O)c2ccco2)CC1 (configuration not stated),,,,inactive
CCN(CC)c1ccc(/C=C(/C#N)C(=O)NCc2ccccc2)o1,,-20.4,2.06 µM (active),
O=C(CN1CCC(NC(=O)c2ccccc2F)CC1)NCc1ccc(F)cc1,,-14.5,20.6 µM (active),
O=C(CCCC(=O)c1ccccc1)NCCc1ccccc1F,2.38% (inactive),22,,
COP(=O)(OC)C(Nc1cc(Cl)cc(Cl)c1)c1cccc(O)c1 (configuration not stated),-23% (inactive),-20.9,,
Cc1ccccc1C(=O)NC1CCN(Cc2nnnn2C(C)(C)C)CC1,4.79% (inactive),,,
CC(Sc1nccn1C)C(=O)Nc1ccccc1 (configuration not stated),7.52% (inactive),-8.41,,
Cc1ccc(Cc2cnc(NC(=O)c3cccs3)s2)cc1,-11.2% (inactive),-12.1,,
CSc1nsc(SCC(=O)Nc2ccc(C(N)=O)cc2)n1,,8.7,6.51 µM (active),
COc1cc(C(=O)Nc2cc(-c3cn4cccnc4n3)ccc2C)cc(OC)c1OC,9.88% (inactive),-3.97,,
OCCN1CCN(c2cc(C(F)(F)F)nc3c(F)cccc23)CC1,5.94% (inactive),16.3,,
O=C(Nc1ccncc1)C1CCN(S(=O)(=O)c2cccc(C(F)(F)F)c2)CC1,9.54% (inactive),-3.08,,
Cc1ccc2nc(/C(C#N)=C\c3ccc(Oc4ccc(C(F)(F)F)cc4[N+](=O)[O-])cc3)[nH]c2c1,-3.61% (inactive),1.55,,
COc1cccc(C(=O)Nc2ccc(C3CC3(Cl)Cl)cc2)c1 (configuration not stated),15.6% [at 9.22 µM] (inactive),,,
COc1ccc(CCc2cc(OC)cc(=O)o2)cc1,16.7% (inactive),-1.16,,
CN(C(=O)c1ccc(F)c(S(=O)(=O)N2CCOCC2)c1)C1CCCCC1,24.8% (inactive),0.139,,
O=C1CC(C(=O)Nc2ccc(C(=O)O)cc2)C(c2ccccc2)O1 (configuration not stated),-2.1% (inactive),-9.22,,
Cc1ccc(S(=O)(=O)N2CCN(C(=O)CSc3ncn[nH]3)CC2)cc1,,5.31,16.4 µM (active),
O=C(N/N=C/c1cccc(F)c1)c1csc2c1CCCC2,2.18% (inactive),1.41,,
Cc1ccc(N2C(=O)N3[C@H](c4cccc(C)c4)[C@@H]4C(=O)N(Cc5ccccc5)C(=O)[C@@H]4[C@]3(C)C2=O)cc1,7.22% (inactive),-18.1,,

Structure (SMILES),"lipid storage change, negative = inhibition",cell number change [%],Potency,outcome
Cc1ccc(CSCc2ccc(C(=O)NCCCN3CCOCC3)o2)cc1,-1.21% (inactive),,,
CN1[C@@H](CC(=O)c2ccccc2)CCC[C@H]1C[C@H](O)c1ccccc1,4.29% (inactive),9.08,,
NC(=O)C1CCCN(Cc2ccc(Cl)cc2)C1 (configuration not stated),,-11.1,29.1 µM (active),
Cc1cc(NC(=O)CCC(=O)N(CC(=O)NCC2CCCO2)c2ccc3c(c2)OCCO3)no1 (configuration not stated),1.58% (inactive),10.4,,
COCC(=O)Nc1nc(-c2ccc(-c3ccccc3)cc2)cs1,4.79% (inactive),7.77,,
CCN(CC)CCNC(=O)c1ccc(NC(=O)c2ccc3c(c2)CCC3)cc1,9.17% (inactive),2.22,,
COc1ccc(C(C)=O)cc1CSc1nnc(Nc2ccccc2C)s1,22.8% (inactive),,,
COc1cc(/C=C(/C#N)C(=O)NCc2ccccc2)cc(OC)c1OC,,-27.2,,inactive
COc1cc(C(=O)N2CCN(C3CCCCC3)CC2)cc(OC)c1OC,-6.47% (inactive),26.9,,
O=C(Nc1sc2c(c1C(=O)O)CCCCC2)c1ccccc1F,-22.6% (inactive),-1.56,,
CCc1nnc(NC(=O)CSc2nc3ccccc3o2)s1,,,,inactive
O=C(Nc1nc(-c2ccc(Cl)cc2)cs1)C1=COCCO1,,-17.4,9.2 µM (active),
O=C1CC(c2ccccc2)CC(=NCCO)/C1=C(\O)CCCN1C(=O)c2ccccc2C1=O (configuration not stated),-0.796% (inactive),-9.46,,
CS(=O)(=O)N1CCC(C(=O)Nc2ccc(Cl)c(C(F)(F)F)c2)CC1,,-15.8,,inactive
CNC(=S)NNC(=O)Cn1ccc(C)n1,,-2.68,,inactive
Cc1ccc2[nH]c3c(c2c1)CCN1C(=O)OC(C)(C)C31C (configuration not stated),-5.19% (inactive),-17.1,,
CCN1CCN(c2ccc([N+](=O)[O-])c(Sc3nc4ccccc4[nH]3)c2)CC1,-3.58% (inactive),-7.24,,
CS(=O)(=NS(=O)(=O)c1ccc(Cl)cc1)c1ccccc1 (configuration not stated),4.24% (inactive),5.26,,
Cc1cc(C)nc(NS(=O)(=O)c2ccc(NC(=O)COc3ccccc3F)cc2)n1,13.6% (inactive),12.7,,
COc1ccc(NS(=O)(=O)CC23CCC(CC2=O)C3(C)C)cc1 (configuration not stated),-15.4% (inactive),6.22,,
O=C(O)c1cc(N=Nc2c(O)ccc3ccccc23)cc(C(=O)O)c1,-24.9% (inactive),0.308,,
CC(C)CC(=O)/C=C/n1c(=S)oc2ccccc21,,-3.17,23.1 µM (active),
Oc1[nH]c2ccccc2c1N=Nc1c(F)c(F)c(C(F)(F)F)c(F)c1F,-3.87% (inactive),14.6,,

Structure (SMILES),"lipid storage change, negative = inhibition",cell number change [%],Potency,outcome
Cc1n[nH]c(=S)n1-c1ccccc1,0.353% (inactive),8.27,,
CC(C)CCNC(=O)c1cc([N+](=O)[O-])ccc1N1CCOCC1,-1.77% (inactive),-14,,
O=C(CNc1cccc(S(=O)(=O)N2CCCC2)c1)Nc1cccc(Br)c1,12.9% (inactive),14.3,,
COc1ccc2cc(CCNC(=O)c3cccc([N+](=O)[O-])c3)c(=O)[nH]c2c1,1.68% (inactive),9.49,,
O=C(Nc1ccc(S(=O)(=O)N2CCOCC2)cc1)c1ccco1,,,,inactive
CSc1ccccc1OCc1cc(C(=O)N(C)Cc2cc(C)[nH]n2)no1,-12.2% (inactive),-1.8,,
CCOC(=O)C1CCN(S(=O)(=O)c2ccc(OC)c(OC)c2)CC1,,,,inactive
COc1cccc(N2C(=NC(=O)CCc3ccccc3)SC3CS(=O)(=O)CC32)c1 (configuration not stated),,-7.96,,inactive
Cc1nnc(NC(=O)CSc2ccc(-c3ccco3)nn2)s1,,17.1,,inactive
O=S(=O)(Nn1cnnc1)c1ccc2ccccc2c1,,-5.21,,inactive
CCCOc1ccc(N2C(=O)C3ON(c4ccccc4)C(CCC)C3C2=O)cc1 (configuration not stated),,10.7,18.4 µM (active),
O=C(Nc1nccs1)c1ccc(-c2ccc(F)c(Cl)c2)o1,,-11.8,10.3 µM (active),
CCCCC[C@H](O)/C=C/[C@H]1C=CC(=O)[C@@H]1C/C=C\CCCC(=O)O,-2.66% (inactive),10.2,,
CCOc1ccc(/C=C/C2=Cc3c(sc(NC(=O)CSc4n[nH]c(N)n4)c3C#N)C(C)(C)C2)cc1,,-29.6,14.6 µM (active),
CCCn1c(C)cc(C(=O)COc2ccc(S(=O)(=O)N(CC)CC)cc2[N+](=O)[O-])c1C,,-12.5,25.9 µM (active),
CC(=O)Nc1ccc(C(=O)OC2CCOC2=O)cc1 (configuration not stated),-5.88% (inactive),3.14,,
CC(Cl)C(=O)c1ccc2c(c1)CCN2C(=O)C1CC1 (configuration not stated),4.02% (inactive),-1.68,,
COc1ccc(NC(=O)CN(C)C(=O)/C=C/c2ccc(OCc3ccccc3)cc2)cc1,,-11.8,0.731 µM (active),
COC(=O)C1=C(C)N(Cc2ccccc2)C(=NCc2ccccc2)N[C@H]1c1cccc(F)c1,-22.4% (inactive),-6.29,,
Cc1ccc2[nH]c(=O)c(CN(CCCN(C)C)C(=S)NCCc3ccccc3)cc2c1,-2.53% (inactive),-4.82,,
CCC(=O)N1CCc2cc(OC)c(OC)cc2C1COc1ccccc1OC (configuration not stated),-23.2% (inactive),-0.404,,
CCc1ccc(C(=O)Nc2ccc3c(c2)n(C)c(=O)n3C)cc1,-15.8% (inactive),-19.7,,
